Sfp inh: inhibitors of Bacillus subtilis Sfp phosphopantetheinyl transferase; Q9F4F7; Biochemical Sfp PPTase activity, qHTS; Potency, µM, for the others: largest response in the series, negative = inhibition, hits mostly inhibitors; 3.5% of 310,000 active; AID 1490;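 note: the enzyme is Sfp with the accession as filed and its product quenches rhodamine fluorescence; potency is the fitted concentration of half-maximal effect; 0% = enzyme reaction without inhibitor and -100% = no enzyme wells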
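Buffer: 50 mM Hepes-Na pH 7.6, 10 mM MgCl2, 0.01% Nonidet P-40, 0.01% BSA. Enzyme 15 nM, pre-exposed to compound 15 min; substrates then added and fluorescence change tracked over 30 min.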
Tau fibril ThT: blocks human tau fibril formation measured by thioflavin T; 2.1% of 270,000 active; P10636; Potency, µM (doses to about 57.4 µM), inactives show top-dose activity, negative = inhibition, hits mostly inhibitors; recombinant tau K18 P301L, heparin-induced fibrillization, ThT fluorescence; note: potency is the fitted concentration of half-maximal effect; nearly all actives have a fitted effect of over 55% in size
Target sequence (P10636 561-689 P618L limits assumed): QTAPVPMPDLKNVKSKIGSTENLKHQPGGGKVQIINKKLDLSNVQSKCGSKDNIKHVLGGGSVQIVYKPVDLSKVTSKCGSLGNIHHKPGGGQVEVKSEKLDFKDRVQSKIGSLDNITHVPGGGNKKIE
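Heparin-induced (20 uM) aggregation of recombinant human K18 P301L tau, 15 uM unlabeled with 0.24 uM labeled, pH 7 acetate buffer, 6 hr at 37 C with compound. Fibrils quantified by 30 uM ThT fluorescence after 1 hr ambient incubation.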
Tau FP inhib: inhibitors of human tau fibril formation | Potency, µM (titrated, usually from 57.7 µM), without a hit: at the top dose activity, negative = inhibition, actives largely listed as inhibitors | P10636 | AID 1468 | K18 P301L tau heparin fibrillization, Alexa594 FP, 6 h | 0.39% of 280,000 active; note: potency is the fitted concentration of half-maximal effect; nearly all actives have a fitted effect of over 55% in size
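Human tau K18 […] P301L fragment, 15 uM unlabeled plus 0.24 uM Alexa 594-labeled tau (final), with compound and 20 uM heparin in 100 mM sodium acetate pH 7; 6 hr at 37 C, then Alexa 594 FP read.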
FBPA coupling cs: inhibits coupling enzyme system, counter-screen for aldolase hits | coupling enzyme system counterscreen, AmpLite Red fluorescence | activity change, negative = inhibition, % at 58.2 µM, hits read low | 0.67% of 290,000 active; in the data active = activity change below about -30%
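Final compound at 57.5 uM, incubated 10 min at RT with coupling enzyme reagent (glyceraldehyde-3-phosphate), then 20 min with substrate and AmpLite Red detection. Fluorescence read at 525/598 nm; tests interference with the coupling assay, not aldolase inhibition.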
Tau fluor cs: counter-screen for tau fibril formation inhibitors. 0.93% of 280,000 active. tau K18 P301L (four-repeat tau fragment) Alexa594 fluorescence, heparin fibrillization. Potency, µM (highest dose often 57.7 µM), for inactives: at the top dose activity change, negative = decrease; note: potency is the fitted concentration of half-maximal effect; nearly all actives have a fitted effect of over 55% in size
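Human K18 P301L tau (15 uM unlabeled plus 0.24 uM Alexa 594-labeled, final) in 100 mM sodium acetate pH 7 was mixed with compound and 20 uM heparin and incubated 6 hr at 37 C.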
Active calls of the source: *; ! = repeats disagree; [ ] = remark or other dose. The list is not random: actives were taken first. Their share in the collection is about 5.2%. Unless noted, calls come from the whole dose curve; as a rule, active = well fitted curve in the direction sought with a large enough effect; inconclusive = small, poorly fitted or top-dose-only effect, or another doubt; inactive = no such curve, though single readings can be large; an effect the other way counts as inactive or inconclusive. Unless noted, % is set by controls: 0 for no effect and ±100 for the full control effect.

Cc1cccnc1Nc1nc(-c2ccccn2)cs1 was read as Sfp inh 6%, Tau fibril ThT inconclusive, Tau FP inhib -1%, FBPA coupling cs -1 and Tau fluor cs -11%.
Screening O=c1[nH][nH]c2c(N=Cc3ccccc3O)ccc(F)c12 returned Sfp inh 7.9µM*, Tau fibril ThT 3.5µM*, Tau FP inhib 7.9µM*, FBPA coupling cs -34* and Tau fluor cs 3.5µM*[quencher].
`Cc1ccc(N2C(=O)c3ccccc3C2=O)cc1` gave Sfp inh 10%, Tau FP inhib 0%, FBPA coupling cs 2 and Tau fluor cs 2%.
Screening Cc1cccc(NC(=O)c2ccc3c(O)c(S(=O)(=O)c4ccccc4)c(=O)[nH]c3c2)c1C returned Tau fibril ThT -5%, Tau FP inhib 0% and Tau fluor cs -1%.
For CO[C@@H]1COC(=O)[C@@H](C)COC(=O)[C@@H](C)NC(=O)C/C=C\[C@@H]1C the results were Sfp inh -13%, Tau fibril ThT -2%[11.5 µM], Tau FP inhib -7%[11.6 µM], FBPA coupling cs 5 and Tau fluor cs -4%[11.6 µM].
`COc1ccccc1NC(=O)CSc1nc2c(sc3ccccc32)c(=O)n1CCN(C)C` gave Sfp inh 40µM*, Tau fibril ThT inconclusive, Tau FP inhib inconclusive, FBPA coupling cs -5 and Tau fluor cs -14%.
`N#CC12CCCCC1CC1CCCCC1(C#N)N2N` (stereo unspecified) gave Sfp inh 79µM*, Tau fibril ThT -7%, Tau FP inhib -10%, FBPA coupling cs 0 and Tau fluor cs inconclusive.
Nc1sc2c(c1C(=O)NC1CCS(=O)(=O)C1)CCCC2 (stereo unspecified) was read as Sfp inh 20µM*, Tau fibril ThT 32µM*, Tau FP inhib inconclusive, FBPA coupling cs -16 and Tau fluor cs inconclusive.
For O=C1NC(=Nc2ccccc2)/C(=C/c2ccco2)S1 the results were Sfp inh 22µM*, Tau fibril ThT 22µM*, Tau FP inhib -9%, FBPA coupling cs 2 and Tau fluor cs inconclusive.
For Cc1cccc(/C=C/C(=O)c2cc(Br)ccc(=O)c2O)c1 the results were Sfp inh 14µM*, Tau fibril ThT 14µM*, Tau FP inhib inconclusive, FBPA coupling cs 0 and Tau fluor cs inconclusive.
Screening COC(=O)c1c(N)n(-c2ccc(NC(C)=O)cc2)c2nc3ccccc3nc12 returned Sfp inh -6%, Tau fibril ThT inconclusive, Tau FP inhib 12%, FBPA coupling cs -30* and Tau fluor cs -8%.
`O=C(O)c1cc(Cl)c2c(c1)[C@@H]1C=CC[C@@H]1[C@H](c1ccc(S(=O)(=O)N3CCOCC3)cc1)N2` gave Sfp inh inconclusive, Tau fibril ThT 11%, Tau FP inhib 5%, FBPA coupling cs -26 and Tau fluor cs 6%.
COc1cccc2c1CCc1c-2nc2ccccc2c1C(=O)O was read as Sfp inh 2% and FBPA coupling cs -33*.
Screening Cc1c(NC(=O)Nc2c(Cl)cccc2Cl)c(=O)n(-c2ccccc2)n1C returned Sfp inh 10%, Tau fibril ThT -7%, Tau FP inhib -4%, FBPA coupling cs 4 and Tau fluor cs -11%.
`C/C(=N\Nc1nc(-c2ccccc2O)nc2ccccc12)c1ccccc1` gave Sfp inh 3%, Tau fibril ThT -8%, Tau FP inhib -3%, FBPA coupling cs 1 and Tau fluor cs inconclusive.
Screening O=C(O)c1ccc(Nc2cc(Cl)c3nonc3c2[N+](=O)[O-])cc1 returned Sfp inh 35µM*, Tau fibril ThT 7.1µM*, Tau FP inhib -2%, FBPA coupling cs -4 and Tau fluor cs inconclusive.
CCn1c(C)c(C(C)=O)c(N2CCN(c3ccc(OC)cc3)CC2)nc1=S was read as Sfp inh 22µM*, Tau fibril ThT 28µM*, Tau FP inhib inconclusive, FBPA coupling cs -13 and Tau fluor cs -28%.
For CCOC(=O)c1ccccc1NC(=O)Cn1c(=O)n(CCC(=O)N2CCc3ccccc3C2)c(=O)c2ccccc21 the results were Tau fibril ThT -2%, Tau FP inhib -5% and Tau fluor cs -8%.
For c1ccc(N2CCN(c3nc4cc5c(cc4s3)OCO5)CC2)cc1 the results were Sfp inh 45µM*, Tau fibril ThT 2.5µM*, Tau FP inhib -4%, FBPA coupling cs 0 and Tau fluor cs -18%.
`O=C1c2ccccc2C(=O)N1c1cccc(-c2csc(Nc3ccc4c(c3)OCO4)n2)c1` gave Sfp inh inconclusive, Tau fibril ThT 8.9µM*, Tau FP inhib inconclusive, FBPA coupling cs -2 and Tau fluor cs 7.9µM*[quencher].
N/C(=N\N=C\c1ccc(Cl)cc1)N/N=C/c1ccc(Cl)cc1 was read as Sfp inh 79µM*.
For CO[C@H]1COC(=O)[C@H](C)COC(=O)[C@H](C)NC(=O)C/C=C\[C@H]1C the results were Sfp inh 19%, Tau fibril ThT 1%[11.5 µM], Tau FP inhib 0%[11.6 µM], FBPA coupling cs 2 and Tau fluor cs -3%[11.6 µM].
For COCCn1c(=S)[nH]c2cc(C(=O)NCCCN3CCOCC3)ccc2c1=O the results were Sfp inh 79µM*, Tau fibril ThT 6%, Tau FP inhib -4%, FBPA coupling cs 0 and Tau fluor cs 6%.
Screening NC(=S)N/N=C/c1coc2ccc(O)cc2c1=O returned Sfp inh 1.6µM*, Tau fibril ThT inconclusive, Tau FP inhib 0%, FBPA coupling cs 2 and Tau fluor cs -11%.
Screening O=C(O)c1cccc(NS(=O)(=O)/C=C/c2ccccc2)c1 returned Sfp inh 2%, Tau fibril ThT -4%, Tau FP inhib 8%, FBPA coupling cs 10 and Tau fluor cs 0%.
COc1cccc(OCc2nnc(SCC(=O)NCc3ccco3)n2CCc2ccccc2)c1 was read as Sfp inh 50µM*, Tau fibril ThT inconclusive, Tau FP inhib -1%, FBPA coupling cs 6 and Tau fluor cs 0%.
Screening COc1ccccc1-n1nc(-c2ccccc2)c2cnc3c(F)cc(F)cc3c21 returned Tau fibril ThT -5%, Tau FP inhib -11% and Tau fluor cs -10%.
For CCOCCCNC(=S)NCCNc1nc2c(C)cccc2cc1C#N the results were Sfp inh 50µM*, Tau fibril ThT -6%, Tau FP inhib -2%, FBPA coupling cs -20 and Tau fluor cs -8%.

Screening results from PubChem BioAssay.
